Assay [1] in a line: Primary qHTS for inhibitors of nuclear receptor binding SET domain protein 2 (NSD2) in an RCH-ACV wild type WT cells (2C) (AID 1645877). Note: nearly all actives have a fitted effect of over 70% in size. Note: potency is the fitted concentration of half-maximal effect.
Assay [2] addresses Glutathione peroxidase 1 (Homo sapiens) (UniProt P07203). In words: Primary qHTS Assay for Inhibitors of Recombinant Selenoprotein Glutathione Peroxidase 1 (GPX1) (AID 1845191). Note: nearly all actives have a fitted effect of over 65% in size. The method, boiled down: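 10 nM GPX1 + cpd, 30 min RT; start w/ 1 mM GSH, 0.5 mM cumene hydroperoxide, 0.5 mM NADPH, 100 nM GR, 0.01% BSA; buffer 50 mM Tris-HCl pH 7.5, 2 mM EDTA, 150 mM NaCl; Fl 340/450, 0 & 15 min.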

In assay [3] the target is Phospholipid hydroperoxide glutathione peroxidase GPX4 (Homo sapiens) (UniProt P36969). In words: Primary qHTS Assay for Inhibitors of Recombinant Selenoprotein Glutathione Peroxidase 4 (GPX4) (AID 1845192). Note: nearly all actives have a fitted effect of over 65% in size. The method, boiled down: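 NADPH consumption, followed by fluorescence at 340/450 nm between 0 and 15 min, reports GPX4 activity via coupled glutathione reductase (100 nM). Enzyme 200 nM was pre-exposed to compound 30 min; 0.5 mM cumene hydroperoxide and 1 mM GSH served as substrates.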
Phospholipid hydroperoxide glutathione peroxidase GPX4 (Homo sapiens), sequence (P36969 whole entry, looked up): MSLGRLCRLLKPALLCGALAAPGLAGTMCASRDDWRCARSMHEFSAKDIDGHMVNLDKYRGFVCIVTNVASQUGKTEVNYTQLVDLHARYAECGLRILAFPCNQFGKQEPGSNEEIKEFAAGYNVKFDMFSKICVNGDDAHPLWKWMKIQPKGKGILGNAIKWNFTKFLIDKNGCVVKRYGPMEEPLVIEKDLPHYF

In assay [4] the target is Luciferin 4-monooxygenase (Photinus pyralis) (UniProt P08659). In words: Primary firefly luciferase (FLuc) qHTS assay for identification of artifact compounds. (AID 1845220). Note: nearly all actives have a fitted effect of over 60% in size. The method, boiled down:
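Compounds sat 15 min at room temperature with 10 uM luciferin and 10 uM ATP (pH 7.6 Tris acetate). Firefly luciferase (10 nM final) was then added, and luminescence was read 5 min later. Data normalized to no-enzyme and DMSO controls were Hill-fitted.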

A short description of assay [5]: Primary fluorescence-based thiol-reactive (MSTI) qHTS assay for identification of artifact compounds. (AID 1845221). Note: nearly all actives have a fitted effect of over 65% in size. Note: potency is the fitted concentration of half-maximal effect. The method, boiled down: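 Reactivity toward the thiol probe MSTI (4 uM) is scored by fluorescence at Ex/Em 525/598 nm after 1 h at room temperature. Acetyl-MSTI and MSTI define the activity scale.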
Assay [6] concerns Nanoluciferase (engineered Oplophorus gracilirostris luciferase). In words: Primary Nanoluciferase (NLuc) qHTS assay for identification of artifact compounds. (AID 1845222). Note: series mostly up to about 54 µM. The method, boiled down: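 Luminescence from secreted NLuc (filtered, 1:55-diluted S16 cell medium) read 5 min after Nano-Glo substrate; compounds preincubated 15 min, RT. Hill fits of inhibition normalized to DMSO and no-enzyme.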

Assay [7] can be described thus: Primary redox qHTS assay for identification of artifact compounds. (AID 1845223). An outline of the steps: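 Amplex Red (25 uM) and HRP (250 mU/mL) in HBSS, with compounds for 15 min, then 250 uM DTT for 30 min, room temperature, dark. Fluorescence 525/598 nm read; normalized to DMSO and 10 uM DA3003; Hill fit.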

A number with no mark means an inactive call. Results filed as inconclusive are left out. Active and inactive are the calls of the source. Calls come from the whole dose curve; as a rule, active = well fitted curve in the direction sought with a large enough effect; inconclusive = small, poorly fitted or top-dose-only effect, or another doubt; inactive = no such curve, though single readings can be large; an effect the other way counts as inactive or inconclusive.

Here are results for 24 molecules from PubChem BioAssay (NCATS).

Glutathione peroxidase 1 (Homo sapiens), sequence (P07203 whole entry, looked up): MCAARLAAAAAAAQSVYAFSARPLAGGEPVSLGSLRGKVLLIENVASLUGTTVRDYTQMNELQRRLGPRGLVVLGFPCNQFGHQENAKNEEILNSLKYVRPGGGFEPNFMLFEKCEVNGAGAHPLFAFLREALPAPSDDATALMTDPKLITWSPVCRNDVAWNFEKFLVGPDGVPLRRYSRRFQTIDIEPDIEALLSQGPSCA

As to `C=C1C(=O)O[C@H]2C1[C@H](OC(=O)/C(=C/CO)COC(=O)/C(C)=C/CO)CC(=C)[C@@H]1CC(=O)[C@@H](C)[C@@H]12` (stereo partly drawn), in assay [1], the Potency is 1780 nM (active). Besides, the Potency result in assay [2], in assay [3], in assay [4], in assay [5], in assay [6] and in assay [7] was “inactive” in each case.

Regarding `CCOC(=O)Nc1cc(-c2ccc(C)c(NS(C)(=O)=O)c2)nn2c(C)nnc12`, the Potency in assay [1] was 515 nM (active). In addition, the Potency result in assay [2], in assay [3], in assay [4], in assay [5], in assay [6] and in assay [7] was “inactive” in each case.

As to `CC1=CCC2C(C)(C)CCC[C@]2(C)[C@@]12CC[C@](C)(CC(=O)O)O2` (stereo partly drawn), the Potency result in assay [1], in assay [2], in assay [3], in assay [4], in assay [5] and in assay [6] was “inactive” throughout. In addition, in assay [7], the Potency entry is “inactive”.

For the molecule `CCc1cc(CN2CC(C(=O)O)C2)sc1-c1noc(-c2ccc(Oc3ccccc3)cc2)n1`, the Potency in assay [1] was 10000 nM (active). Further, the Potency entry in assay [2], in assay [3], in assay [4], in assay [5], in assay [6] and in assay [7] was “inactive” throughout.

Take `COC(=O)CCc1cc2ccoc2c(OC)c1O[C@@H]1O[C@H](CO)[C@@H](O)[C@H](O)[C@H]1O`: the Potency entry in assay [1], in assay [2], in assay [3], in assay [4], in assay [5] and in assay [6] was “inactive” each time. Besides, in assay [7], the Potency result is “inactive”.

As to `O=C1OCc2cc3cccc(O[C@@H]4O[C@H](CO)[C@@H](O)[C@H](O)[C@H]4O)c3c(O)c21`, the Potency entry in assay [1], in assay [2], in assay [3], in assay [4], in assay [6] and in assay [7] was “inactive” each time. In assay [5], the Potency was 1650 nM (active).

`CC(=O)O[C@@H]1C[C@H](O)[C@@]23CO[C@H](O)[C@]1(C)C2C[C@@H](O)[C@]1(C)C3C(=O)[C@H](OC(C)=O)[C@@]2(C)[C@H](c3ccoc3)C[C@H]3O[C@]321` (stereo partly drawn): the Potency in assay [1] is 21.6 nM (active). The Potency entry in assay [2], in assay [3], in assay [4], in assay [5], in assay [6] and in assay [7] was “inactive” in each case.

In the case of `CCCC1(c2ccccc2)NC(=O)N(CC(=O)N(C)Cc2c(F)cccc2Cl)C1=O` (stereo not drawn), the Potency result in assay [1], in assay [2], in assay [3], in assay [4], in assay [5] and in assay [6] was “inactive” throughout. In addition, the Potency result in assay [7] was “inactive”.

Take `N=c1nc2n(cc1F)C1OC(CO)C(O)C1O2` (stereo not drawn): the Potency in assay [1] is 18.3 nM (active). For the same molecule, the Potency entry in assay [2], in assay [3], in assay [4], in assay [5], in assay [6] and in assay [7] was “inactive” throughout.

Consider `C=C(C(=O)O)[C@H]1C[C@]2(C)[C@@H](O)CC[C@]23O[C@H]1C[C@@H]3C`, for which the Potency result in assay [1], in assay [2], in assay [3], in assay [4], in assay [6] and in assay [7] was “inactive” throughout. The Potency in assay [5] is 29900 nM (active).

As for `C=C[C@H]1C(O[C@@H]2O[C@H](CO)[C@@H](O)[C@H](O)[C@H]2O)OC=C2C(=O)N3CCc4c([nH]c5ccccc45)[C@H]3C[C@H]21` (stereo partly drawn), the Potency result in assay [1], in assay [2], in assay [3], in assay [4], in assay [5] and in assay [6] was “inactive” throughout. The Potency entry in assay [7] was “inactive”.

As to `C[C@H]1CC[C@@]2(OC1)O[C@H]1CC3C4CC[C@H]5C[C@@H](O)[C@H](O)C[C@]5(C)C4=CC(=O)[C@]3(C)[C@H]1[C@@H]2C` (stereo partly drawn), the Potency entry in assay [1], in assay [2], in assay [3], in assay [4], in assay [5] and in assay [6] was “inactive” throughout. For the same molecule, in assay [7], the Potency result was “inactive”.

Consider `COc1c(C)c(OCC(O)C(C)(C)O)cc2c1COC2=O` (stereo not drawn), for which the Potency result in assay [1], in assay [2], in assay [3], in assay [4], in assay [5] and in assay [6] was “inactive” each time. In assay [7], the Potency entry was “inactive”.

As to `C[C@@H]1CC[C@@]2(OC1)O[C@H]1C[C@H]3[C@@H]4CC=C5C[C@@H](O)CC[C@]5(C)[C@H]4CC[C@]3(C)[C@H]1[C@@H]2C`, the Potency result in assay [1], in assay [2], in assay [3], in assay [4], in assay [5] and in assay [6] was “inactive” each time. Besides, in assay [7], the Potency result is “inactive”.

Turning to `C=C1CCCC2(C)CC3(OC)OC(=O)C(C)=C3CC12` (stereo not drawn), the Potency result in assay [1], in assay [2], in assay [3], in assay [4], in assay [5] and in assay [6] was “inactive” each time. Moreover, the Potency entry in assay [7] is “inactive”.

`COC(=O)CCC(=O)OC[C@]1(C)CCC[C@@]2(C)C3CC[C@]4(C)C=CC3(CCC12)C4` (stereo partly drawn): the Potency result in assay [1], in assay [2], in assay [3], in assay [4], in assay [5] and in assay [6] was “inactive” throughout. The Potency result in assay [7] is “inactive”.

Take `COc1ccc(F)cc1-c1cc(NC(=O)[C@@H]2CCCNC2)ncc1Cl`: the Potency in assay [1] was 64.9 nM (active). For the same molecule, the Potency result in assay [2], in assay [3], in assay [4], in assay [5], in assay [6] and in assay [7] was “inactive” each time.

On to `CC1=CC(=O)[C@]2(O[C@@H]3O[C@@H](C)[C@H](O)[C@@H](O)[C@H]3OC(=O)/C=C/c3ccccc3)C=CO[C@@H](O[C@@H]3O[C@H](CO)[C@@H](O)[C@H](O)[C@H]3O)[C@H]12`, for which the Potency result in assay [1], in assay [2], in assay [3], in assay [4], in assay [6] and in assay [7] was “inactive” each time. Moreover, the Potency in assay [5] is 2510 nM (active).

Turning to `CCCN1CCC(c2cccc(S(C)(=O)=O)c2)CC1`, the Potency result in assay [1], in assay [2], in assay [3], in assay [4], in assay [5] and in assay [6] was “inactive” in each case. Moreover, the Potency result in assay [7] is “inactive”.

As to `COc1ccc(N(C)c2nc(C)nc3ccccc23)cc1`, the Potency in assay [1] was 11.8 nM (active). The Potency entry in assay [2], in assay [3], in assay [4], in assay [5], in assay [6] and in assay [7] was “inactive” each time.

Consider `CC1=CC2/C=C(\C)CC[C@@H](O)[C@@H](O)[C@@H]3O[C@@H]3C(=O)[C@]23C(=O)N[C@@H](CC(C)C)[C@@H]3[C@@H]1C` (stereo partly drawn), for which the Potency result in assay [1], in assay [2], in assay [3], in assay [4], in assay [5] and in assay [6] was “inactive” each time. In assay [7], the Potency entry was “inactive”.

Regarding `CC(C)[C@@H]1C(=O)N(S(C)(=O)=O)[C@@H]2CCN(C(=O)/C=C/CN3CCCCC3)[C@H]21`, the Potency result in assay [1], in assay [2], in assay [3], in assay [4], in assay [5] and in assay [6] was “inactive” throughout. Also, the Potency result in assay [7] is “inactive”.

Consider `C[C@]12C=C[C@@]3(CCC4[C@](C)(CO)CCC[C@@]4(C)C3CC1)C2` (stereo partly drawn), for which the Potency entry in assay [1], in assay [2], in assay [3], in assay [4], in assay [5] and in assay [6] was “inactive” each time. Moreover, the Potency entry in assay [7] was “inactive”.

`CS(=O)(=O)N(CC(=O)NCC1CC1)c1cc(C(F)(F)F)ccc1Cl`: the Potency result in assay [1], in assay [2], in assay [3], in assay [4], in assay [5] and in assay [6] was “inactive” in each case. In addition, the Potency result in assay [7] was “inactive”.
